From PubChem BioAssay AID2014 (Sanford-Burnham Center for Chemical Genomics, 2009)
About 3,000 (1%) of roughly 290,000 compounds were called active. How the calls were made is not given here. The entries come from a sample that favours actives as a whole.

Molecular target: Polyadenylate-binding protein 1 (Homo sapiens) (UniProt P11940)
Assay: blockers of PABP interaction with poly(A) – biochemical, fluorescence polarization, uHTS, primary screen (AID 2014);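 further: calls also rest on retests at 20 µM and on dose response follow-up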
Settings: PABP-poly(A) RNA binding, stronger effect = higher value

Polyadenylate-binding protein 1 (Homo sapiens), sequence (P11940 whole entry, looked up): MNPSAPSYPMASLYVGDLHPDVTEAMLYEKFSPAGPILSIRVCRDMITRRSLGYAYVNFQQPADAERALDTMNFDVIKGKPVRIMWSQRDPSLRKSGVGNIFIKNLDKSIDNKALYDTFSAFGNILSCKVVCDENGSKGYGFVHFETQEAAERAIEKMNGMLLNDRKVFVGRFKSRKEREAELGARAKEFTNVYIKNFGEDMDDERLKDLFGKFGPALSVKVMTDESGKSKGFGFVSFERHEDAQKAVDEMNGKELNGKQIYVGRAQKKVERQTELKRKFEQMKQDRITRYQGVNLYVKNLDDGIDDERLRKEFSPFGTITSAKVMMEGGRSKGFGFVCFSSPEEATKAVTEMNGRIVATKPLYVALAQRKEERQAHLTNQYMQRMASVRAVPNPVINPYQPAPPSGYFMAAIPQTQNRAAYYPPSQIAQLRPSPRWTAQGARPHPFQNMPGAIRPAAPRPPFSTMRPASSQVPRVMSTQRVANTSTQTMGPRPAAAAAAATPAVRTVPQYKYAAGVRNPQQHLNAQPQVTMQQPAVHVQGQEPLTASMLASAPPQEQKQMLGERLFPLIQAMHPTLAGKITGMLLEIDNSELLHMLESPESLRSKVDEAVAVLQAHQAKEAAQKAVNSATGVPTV

SMILES | inhibition (at 35 µM) | inhibition (confirmation repeats, at 20 µM) [%]
Cc1ccc(C(=O)Nc2nnc(-c3cccs3)s2)cc1C | 4.7% (inactive) | 
Cc1ccc(CN2CCCOCCS2(=O)=O)cc1 | 5.7% (inactive) | 
CCOc1ccc(N(C(=O)c2snc(C(N)=O)c2N)C(C(=O)NCC2CCCO2)c2c[nH]c3ccccc23)cc1 (configuration not stated) | 8.6% (inactive) | 
Cc1ccc(-n2c(O)c(C=Nc3ccc(S(=O)(=O)Nc4ncccn4)cc3)c3ccccc3c2=O)cc1C | -8.1% (active) | 94.9
Fc1cccc(Cl)c1CSc1ccc(-c2ccco2)nn1 | -6.6% (inactive) | 
COc1ccccc1NC(=O)C1CCN(C(=O)c2ccc(C(C)(C)C)cc2)CC1 | 10.3% (inactive) | 
CN(C)CCN(C(=O)C1CCCCC1)c1nc2cc3c(cc2s1)OCO3 | 11% (inactive) | 
Cc1c(NC(=O)c2c([N+](=O)[O-])cnn2C)c(=O)n(-c2ccccc2)n1C | -1.3% (inactive) | 
Cc1cccc(NC(=O)Nc2nnc(-c3ccccc3)o2)c1 | -0.4% (inactive) | 
O=C(NCC(=O)N1CCN(c2ccccc2F)CC1)c1cccs1 | 7.4% (inactive) | 
COc1ccc(-c2csc(NC3OC(=O)c4ccccc43)n2)cc1 (configuration not stated) | -0.5% (inactive) | 
O=C1CCCC2=C1C(c1cccs1)CC(=O)N2c1ccc(F)cc1 (configuration not stated) | -1.2% (inactive) | 
COc1ccccc1N(CC(=O)NC1CCCC1)C(=O)C1(C)CC(=O)N=C2C=CC(C)=CN21 (configuration not stated) | 4.1% (inactive) | 
S=C(NCc1ccco1)Nc1ccc2c(c1)OCCO2 | 76.8% (active) | 58.4
CCCN(c1ccc(C)cc1)c1nc(=O)c2cccnc2s1 | 71.4% (active) | 
COc1ccc(C(=O)Nc2ccnn2C2CCN(Cc3ccncc3)CC2)cc1 | -4.2% (inactive) | 
Clc1ccc(CN2CCCCCC2)cc1Cl | 17.8% (inactive) | 
CCOC(OCC)c1ccc(/C=C\c2nccc(N)n2)cc1 | -16.6% (inactive) | 
COc1ccc(CCn2c(-c3ccco3)nc3nc4ccccc4nc32)cc1OC | 12.4% (inactive) | 
COc1ccc(NC(=O)/C(C#N)=C\c2cc(OC)c(OCc3ccc(C(=O)O)cc3)cc2Br)cc1 | 7.9% (inactive) | 
COC(=O)[C@H](Cc1ccccc1)NC(=O)Nc1ccc(OC)cc1 | -6.6% (inactive) | 
COc1cc(CO)ccc1OCC(=O)Nc1cccc2ccccc12 | -6.9% (inactive) | 
C=CCn1c(=O)c(C(=O)NCc2ccc3c(c2)OCO3)c(O)c2ccccc21 | -7.7% (inactive) | 

SMILES | inhibition (at 35 µM) | inhibition (confirmation repeats, at 20 µM) [%]
Cc1cc(C)nc(N/N=C/c2ccncc2)n1 | 2% (inactive) | 
Cc1cc(=O)[nH]c(SCc2cc(Cl)ccc2OC(F)F)n1 | 0.2% (inactive) | 
CC1CCN(C(=O)c2ccc3c(=O)n4c(nc3c2)CCCCC4)CC1 | 3.8% (inactive) | 
CC(=O)NS(=O)(=O)c1ccc2c(c1)Cc1cc(S(=O)(=O)NC(C)=O)ccc1-2 | 6% (inactive) | 
CC(C(=O)NCCc1ccc(S(N)(=O)=O)cc1)N1C(=O)CC(C)(C)Sc2ccccc21 (configuration not stated) | -1.3% (inactive) | 
Cc1ccsc1-c1cc(C(=O)O)c2c(ccc3ccccc32)n1 | 20.2% (inactive) | 
Cc1ccc(Nc2nc(C)cc(C)c2C(N)=O)cc1 | 3.4% (inactive) | 
COc1ccc(C)cc1-n1nnnc1SCC(=O)c1cc(C)n(Cc2ccco2)c1C | 51.1% (active) | 
COc1cc(/C=C(\C#N)C(=O)Nc2ccc3ccccc3c2)c([N+](=O)[O-])cc1OC | -2.3% (active) | 70.5
O=C1CCN(CCc2ccccc2)CCN1CCOc1ccccc1 | 7.2% (inactive) | 
COc1ccccc1OC(C)C(=O)Nc1ccc(S(=O)(=O)Nc2nccs2)cc1 (configuration not stated) | 4.4% (inactive) | 
O=C(NCCCN1CCOCC1)c1cc(-c2ccccc2F)no1 | -8% (inactive) | 
COc1ccc(N2C(=O)C3CCCN3C2c2cccc(OC)c2)cc1 (configuration not stated) | -1.1% (inactive) | 
Cc1cc2c(cc1C)[n+](C)cn2CC(O)COCC1CC=CCC1 (configuration not stated) | 77.8% (active) | 
CCOc1cc(/C=N/Nc2cc(C)nc3ccc(C)cc23)ccc1O | -6.9% (inactive) | 
O=C1NC(c2cccc(Cl)c2)Nc2ccccc21 (configuration not stated) | -16.8% (inactive) | 
COc1ccc(C(=O)NC(C)c2nccs2)cc1OC1CCN(C(C)C)CC1 (configuration not stated) | 1.2% (inactive) | 
CCOc1cc(C2/C(=C(/O)c3ccc(S(=O)(=O)N4CCCCC4)cc3)C(=O)C(=O)N2CCOC)ccc1O (configuration not stated) | 1.6% (inactive) | 
COc1cc(NC(=O)C2=C(C)OCCS2)c(Cl)cc1C(=O)NCCN1CCN(C)CC1 | -8% (inactive) | 
O=C(c1c(F)cccc1F)N1CCN(c2ncc(Br)cn2)CC1 | 0.7% (inactive) | 
CCOc1cnc(C(=O)NNC(=O)c2ccccc2Br)o1 | 12.8% (active) | 95.2
CC1=NN(C(N)=S)C(=O)C1N=Nc1cc(Cl)ccc1Cl (configuration not stated) | 11.1% (inactive) | 
COc1ccc(OC)c(Nc2nc(-c3ccc(O)c(O)c3)cs2)c1 | 88.7% (active) | 

SMILES | inhibition (at 35 µM) | inhibition (confirmation repeats, at 20 µM) [%]
CCc1cccc(C)c1NC(=O)CSc1nnc(-c2ccco2)n1N | -0.1% (inactive) | 
Cc1cc(/C=N/Nc2ccc([N+](=O)[O-])cn2)c(C)n1-c1cccc(C(=O)O)c1 | 50.3% (active) | 
Cn1c(=O)n(C)c2cc(C(=O)Nc3ccc4c(c3)OCO4)ccc21 | 9.8% (inactive) | 
COc1ccc(CNC(=O)C(Cc2ccccc2)n2cccc2)cc1 (configuration not stated) | 9.5% (inactive) | 
C=CCn1c(SCc2csc(C)n2)nc2scc(-c3ccc(C)o3)c2c1=O | 6.5% (inactive) | 
N#CC1=C(N)Oc2c(ccc3cccnc23)C1c1ccncc1 (configuration not stated) | 10.6% (inactive) | 
CN1C(=O)/C(=C/c2ccco2)SC1=Nc1cccc(C(=O)O)c1 | -1.6% (active) | 78.4
COCCN1C(=O)N(c2ccc(Cl)cc2)C(=O)C1CC(=O)Nc1cc(OC)cc(OC)c1 (configuration not stated) | -6.1% (inactive) | 
O=C(CCN1C(=O)[C@@H]2Cc3ccccc3CN2C1=O)NCc1ccccc1 | 1.7% (inactive) | 
COc1ccc(C(CNCC(=O)Nc2ccccc2F)N(C)C)cc1 (configuration not stated) | -7.5% (inactive) | 
CC1=C(C(=O)OCC2CCCCC2)C(c2ccc(F)cc2)NC(=O)N1 (configuration not stated) | 0.3% (inactive) | 
Oc1ccc(C2Nc3cccc4cccc(c34)N2)cc1 | 69.2% (active) | 
COC(=O)c1sccc1NC(=O)COc1ccc(Cl)cc1 | 81% (active) | 58.4
N#CC1=C(N)N(c2ccc(F)cc2)C(=O)C1 | 97.6% (active) | 
O=C(O)c1ccc2c(=O)n3c(nc2c1)/C(=C/c1ccc(OC(F)F)cc1OC(F)F)CC3 | 5.3% (inactive) | 
COc1ccc(CNC(=O)CN(Cc2ccccc2Cl)C(=O)c2csnn2)cc1 | 4.9% (inactive) | 
COC(=O)CCCC1=CC2=CC(=O)C(C)(OC(=O)c3cccs3)C(=O)C2=CN1CC1CC1 (configuration not stated) | 32.8% (inactive) | 
O=C(/C=C/c1ccc(Cl)cc1Cl)c1cccnc1 | -1% (inactive) | 
Cc1cc(C(=O)CSc2nc(N)cc(=O)[nH]2)c(C)n1Cc1ccco1 | 10.5% (inactive) | 
Cc1cc(C)c2nc(-c3ccco3)cc(C(=O)O)c2c1 | 91.2% (active) | 
O=C1CC(NNc2ccccc2)C(=O)N1c1cccc(Cl)c1 (configuration not stated) | -2.5% (inactive) | 
COc1cccc(NC(=O)N2CCCC2C(=O)NC2CCCCC2)c1 (configuration not stated) | -0.6% (inactive) | 
Cc1c(C2=CCN(S(=O)(=O)c3ccc(Cl)cc3)CC2)c2ccccc2n1C | 4.5% (active) | 95.9

SMILES | inhibition (at 35 µM) | inhibition (confirmation repeats, at 20 µM) [%]
Cc1ccc(/C=C/C(=O)Nc2cc(S(=O)(=O)N3CCCCCC3)ccc2OCC(F)(F)F)o1 | -0.3% (inactive) | 
Cc1nc(N2CCOCC2)sc1C(=O)NN | 18.5% (inactive) | 
Cc1cccc(NC(=O)CCn2c(=O)oc3ccccc32)c1 | 1% (inactive) | 
CC(=O)NC(Cc1ccc(F)c(F)c1)C(=O)NC1CCN(C(=O)c2ccc(C)cc2)CC1 (configuration not stated) | 1.9% (inactive) | 
COc1ccc(CCNC(=O)c2ccccc2OCc2ccccc2)cc1 | -3.4% (inactive) | 
C/C=C(/C)C(=O)OC1Cc2c(ccc3ccc(=O)oc23)OC1(C)C (configuration not stated) | 5.5% (inactive) | 
O=C(O)CCCN1C(=O)c2ccccc2Sc2ncccc21 | 16.4% (inactive) | 
CC1CCCN(CCCNC(=O)CN2C(=O)COc3ccc(S(=O)(=O)N4CCOCC4)cc32)C1 (configuration not stated) | 2.3% (inactive) | 
CCC1CCCCN1C(=O)CSc1nc2c(c(=O)n1C)SC(C)C2 (configuration not stated) | -9% (inactive) | 
Fc1ccccc1N=C1Nc2cccc3cccc1c23 | -10.8% (inactive) | 
Cc1c(C)c(C)c2[nH]c(=S)[nH]c2c1C | 9.8% (inactive) | 
C[N+](C)(C)CCNC(=O)c1cc[n+](Cc2ccccc2)c(/C=N/O)c1 | 54.2% (active) | 73.1
Cc1cccc(CCNS(=O)(=O)c2ccc3c(c2)NC(=O)CO3)c1 | 0.4% (inactive) | 
Cc1ccc(N=C2NC(=O)/C(=C/C=C/c3ccco3)S2)cc1C | -2.9% (active) | 92
COc1ccc(C(=O)Nc2ccc(C3(C#N)CCCC3)cc2)cc1OC | -5.5% (inactive) | 
O=C(NC1CC1)C(Cc1ccccc1)NS(=O)(=O)c1ccccc1F (configuration not stated) | -3.9% (inactive) | 
Fc1cc(F)c2nc(N3CCOCC3)sc2c1 | 6.9% (inactive) | 
O=C(c1ccc(Br)o1)N(c1ccccn1)C1CCCCC1 | -4.7% (active) | 75.2
Cc1cc(C)c(C#N)c(SCc2[nH]nc3c2C(c2ccccc2)C(C#N)=C(N)O3)n1 (configuration not stated) | -7.3% (inactive) | 
COc1ccc(Cl)cc1NC(=O)c1cccc(N2C(=O)C3CC=CCC3C2=O)c1 (configuration not stated) | -3.5% (inactive) | 
COc1cccc(NC(=O)CSc2nnc(Cc3ccc(OC)c(OC)c3)o2)c1 | 14.4% (inactive) | 
Cc1nnc(NC(=O)/C=C/c2ccco2)s1 | -3.5% (inactive) | 8.4
